NR3A LBD binder: modulators (binders) of human NR3A ligand-binding domain; NR3A LBD differential scanning fluorimetry, Tm shift; 0% = protein alone, 100% = glycine-bound protein; Tm shift relative to glycine control, % at 25 µM; 340,000 compounds, 2.5% hits; AID 1259313;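 active means melting temperature shift of at least 10% of the positive control shift, at one fixed dose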
AI-2 QS mod: modulators of Vibrio harveyi AI-2 quorum sensing system; Vibrio harveyi JMH597 AI-2 luminescence/OD600 ratio, 9 h; stronger effect = lower value; strain lacks LuxN and CqsS sensors; 0 = neutral-control median; activity change, % at 7.5 µM; 300,000 compounds, 0.4% hits; AID 2094; in the data active means activity change below about -75%, passing the limit was not always enough;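 further: luminescence divided by OD600 gain over 9 h not by final OD600 alone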
NTR1 ag: agonists of human neurotensin receptor NTR1 | 330,000 compounds, 0.17% hits | P30989 | activation, % at 20 µM | NTR1-U2OS beta-arrestin-GFP spot imaging, agonist mode;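 active means activation at or above 40% of the spot to cytoplasm intensity ratio, with at least 20 cells analyzed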;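 further: 0% = DMSO without peptide and 100% = 100 nM NTR1 peptide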
Cardio protect: protects H9c2 cardiomyocytes from peroxide injury; 360,000 compounds, 0.63% hits; H2O2 injury protection, ATPLite, 2 h; protection from H2O2 cell death, % at 20 µM; AID 588492;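 active means compounds giving at least 50% protection of heart cells from peroxide-induced death in the single-dose screen, raw or plate-pattern-corrected value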;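 further: 0% = DMSO wells with peroxide and 100% = DMSO wells without peroxide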
SUMO Mot1 rescue: SUMOylation pathway inhibition by Mot1-301 growth rescue; S. cerevisiae Mot1-301 growth rescue, ATP luminescence, 38.5C; percent above DMSO median, 100 means doubled; growth rescue, % at 18.8 µM; 320,000 compounds, 1% hits; AID 2716;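 active means every valid replicate shows activation above 250% relative to neutral control wells; inactive means the rest, any valid replicate at or below 250%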;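 further: OY570 slx delta 5 strain wells were the positive control but not used for scaling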
AHR act: human AHR activation; P35869; AHR-responsive luciferase reporter cells, luminescence; activation, % at 5 µM; 320,000 compounds, 2.5% hits; AID 2796; in the data active means activation above about 47%;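 further: 0% = vehicle wells and 100% = reference agonist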
Target sequence (P35869 whole entry, looked up): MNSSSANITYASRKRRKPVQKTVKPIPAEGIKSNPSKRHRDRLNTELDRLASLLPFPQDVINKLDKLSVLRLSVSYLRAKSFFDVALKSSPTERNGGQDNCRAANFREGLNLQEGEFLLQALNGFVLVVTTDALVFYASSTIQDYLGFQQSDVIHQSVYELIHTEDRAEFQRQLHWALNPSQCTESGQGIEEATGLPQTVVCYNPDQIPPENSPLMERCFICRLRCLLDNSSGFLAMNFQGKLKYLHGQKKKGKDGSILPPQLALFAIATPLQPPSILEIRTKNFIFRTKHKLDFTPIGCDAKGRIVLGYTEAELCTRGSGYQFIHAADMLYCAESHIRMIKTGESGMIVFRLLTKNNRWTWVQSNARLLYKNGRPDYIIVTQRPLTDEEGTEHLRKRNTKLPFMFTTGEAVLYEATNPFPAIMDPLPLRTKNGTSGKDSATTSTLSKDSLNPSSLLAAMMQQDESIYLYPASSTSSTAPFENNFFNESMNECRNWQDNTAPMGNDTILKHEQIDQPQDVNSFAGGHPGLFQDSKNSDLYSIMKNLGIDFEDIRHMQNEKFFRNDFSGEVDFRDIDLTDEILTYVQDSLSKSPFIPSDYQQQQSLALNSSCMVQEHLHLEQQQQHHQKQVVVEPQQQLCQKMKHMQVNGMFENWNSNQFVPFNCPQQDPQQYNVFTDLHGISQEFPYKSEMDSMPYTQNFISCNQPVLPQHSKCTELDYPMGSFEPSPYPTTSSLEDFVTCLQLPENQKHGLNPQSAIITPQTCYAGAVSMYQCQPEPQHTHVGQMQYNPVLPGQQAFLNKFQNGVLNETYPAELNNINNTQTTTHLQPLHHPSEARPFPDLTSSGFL
Numbers without * were called inactive; . = no result given. Sampled rows, rich in hits. Any-hit rate of the full collection: about 6.2%.

SMILES	NR3A LBD binder	AI-2 QS mod	NTR1 ag	Cardio protect	SUMO Mot1 rescue	AHR act
O=C(Cn1cnc2c(nnn2Cc2ccc(Cl)cc2)c1=O)c1ccccc1	-3	16	5	6	8	-2
C[C@H](CO)N1C[C@H](C)[C@@H](CN(C)S(=O)(=O)c2ccc(F)cc2)Oc2ccc(NC(=O)Nc3ccc(C(F)(F)F)cc3)cc2C1=O	11*	.	1	-3	-7	1
Cc1ccc(S(=O)(=O)NCCc2cn3nc(C)c(C)nc3n2)cc1C	1	9	1	1	267*	-2
Cn1c(=O)c2cc(NC(=O)CCc3ccc4c(c3)OCO4)ccc2n1Cc1ccc(F)cc1	.	.	.	-2	.	.
CN(C)c1ccc(N=C/C=C2\N(C)c3ccccc3C2(C)C)cc1	-3	31	1	-38	-17	150*
O=C(c1cccc(S(=O)(=O)NCc2ccccc2)c1)N1CCN(Cc2ccccc2)CC1	15*	16	0	-7	9	-1
N/C(=N\OC(=O)c1cccc(Br)c1)c1ccncc1	-3	-31	2	-4	6	53*
COc1ccc(CNC(=O)CSc2nnc3c(n2)[nH]c2ccc(F)cc23)cc1	1	25	1	1	-4	0
O=C(COc1ccccc1Cl)Nc1ccc(NC(=O)c2ccco2)cc1	15*	.	1	3	25	2
COc1ccc(NC(=S)/N=C(\N)Nc2nc(C)c3ccccc3n2)cc1	7	10	1	3	-4	65*
Cc1cc(C)cc(OCC(=O)Nc2ccc(F)cc2)c1	-1	10	1	0	-4	-1
C=CCC[C@@H](Cc1ccc(F)cc1)C(=O)OC[C@@H](Cc1c[nH]c2ccccc12)NC(=O)[C@@H](CC=C)CC(=O)NCCO	-4	.	11	50	.	0
Clc1ccc(NCc2ccsc2)cc1	.	25	1	.	408*	12
Cc1cc(F)ccc1-c1cc(C(=O)Nc2ccccc2)[nH]n1	.	.	.	-15	.	.
Cc1ccccc1C(=O)N1CCC(C(=O)NN2C(=O)NC3(CCCCC3)C2=O)CC1	0	.	5	-2	94	0
O=C(C1CCN(S(=O)(=O)c2cnc[nH]2)CC1)N(CCc1ccccc1)Cc1ccccc1	3	31	1	21	417*	-1
Cc1cc(C)nc(SCC(=O)N2CCc3ccccc32)n1	3	11	0	-3	110	73*
CCn1nc(C(=O)OCC(=O)c2c[nH]c3ccccc23)c2ccccc2c1=O	-2	21	0	58*	.	38
Cc1ccc(NS(=O)(=O)c2c(C)[nH]c(C)c2C(=O)N2CCCCC2)c(Br)c1	0	21	2	-3	-1	7
Cc1coc2c(C)c3oc(=O)c(CCC(=O)N(C)CC(=O)O)c(C)c3cc12	1	2	0	-6	-6	-1
C[C@@H]1CN([C@H](C)CO)C(=O)CCCn2nncc2CO[C@H]1CN(C)C(=O)Nc1ccc(N2CCN(C)CC2)cc1	.	.	.	13	.	.
CCn1c(=N)n(CC(=O)c2ccc(Br)s2)c2ccccc21	-1	10	3	-1	-2	48*
COc1ccc(S(=O)(=O)N2CCC(C(=O)NC3CCCC3)CC2)cc1C	1	8	0	-2	8	0
CCCNC(=O)C1(C)CCCN(C(=O)c2cccc(C(F)(F)F)c2)C1 (stereo not drawn)	.	.	.	7	.	.
CC[C@@H](C(=O)[C@@H](C)[C@@H](O)[C@H](C)[C@@H]1O[C@@H]([C@@H](CC)C(=O)O)CC[C@@H]1C)[C@H]1O[C@]2(C=C[C@@H](O)[C@]3(CC[C@@](C)([C@H]4CC[C@](O)(CC)[C@H](C)O4)O3)O2)[C@H](C)C[C@@H]1C	-1	.	.	-36	.	.
SMILES	NR3A LBD binder	AI-2 QS mod	NTR1 ag	Cardio protect	SUMO Mot1 rescue	AHR act
CC(C)c1ccc(NC(=O)CN2C(=O)NC(Cc3c[nH]c4ccccc34)C2=O)cc1 (stereo not drawn)	13*	.	8	4	.	22
O=C(Nc1cccnc1)c1ccc(COc2ccccc2Br)cc1	36*	7	5	1	7	22
Cc1ccc(C(=O)N=c2sccn2C)o1	-1	11	1	4	14	-8
CSc1nc(S(C)(=O)=O)nc2[nH]c(=O)[nH]c12	0	.	.	-1	.	.
Cc1ccc(C)c(S(=O)(=O)/N=C2\C=C(NS(=O)(=O)c3ccccc3)C(=O)c3ccccc32)c1	-3	18	2	-16	-31	74*
CC(C)c1cc(C(=O)N/N=C/c2c[nH]c3ccccc23)n[nH]1	8	58	-1	-1	-27	20
Clc1ccc(-c2noc(CCCOc3ccccc3)n2)cc1	4	18	6	-17	-14	2
COc1ccc(CCNC(=O)c2sc3cc(C)ccc3c2Cl)cc1	12*	29	0	-7	7	1
CC1=C(/C=C/C(C)=C/C=C/C(C)=C/C(=O)Nc2ccc(O)cc2)C(C)(C)CCC1	17*	.	16	-18	-15	-1
Cc1ccc(-c2nnc(SCC(=O)N/N=C/c3ccccc3C(=O)O)n2-c2ccccc2)cc1	.	54	2	.	-3	4
COc1ccc(C2=Nc3ccccc3NC(=O)C2N(CCc2ccccc2)C(=O)c2cccs2)cc1 (stereo not drawn)	.	.	.	-2	.	.
COc1ccc2nc(N3C(=O)CNC3=S)sc2c1	2	46	-1	-14	-5	2
c1cncc(Nc2nc(-c3cccnc3)cs2)c1	0	17	1	0	-18	50*
O=C(NC1CCCCC1)C(c1ccc2ncccc2c1)N(Cc1ccccc1)C(=O)c1ccc2c(c1)OCCO2 (stereo not drawn)	-2	4	3	53*	4	0
OC(COCc1ccccc1)CN1CCCC1 (stereo not drawn)	11*	29	0	0	295	1
Cc1cc(F)ccc1C(O)c1ncc(-c2cccc3ccccc23)[nH]1 (stereo not drawn)	.	.	.	-2	.	.
CSc1ccc(/C=C/C(=O)Nc2ccccc2)cc1	21*	10	-1	-30	.	-5
NC(N)=NN=C1c2ccccc2-c2ccccc21	23*	6	-1	8	12	41
COCc1cccc(-c2csc(C(C)(O)c3cccc(F)c3)n2)c1 (stereo not drawn)	.	.	.	-18	.	.
COc1ccc(C(C)=O)cc1CN1C(=O)C(C)ON=C1c1ccccn1 (stereo not drawn)	.	.	.	2	.	.

Assay outcomes: PubChem BioAssay, several laboratories
